PubChem BioAssay AID1159580 (chemical genetic matrix, 2015)
Screen size: about 5,500 compounds; about 2,000 (36%) were called active. Inconclusive results (about 18%) are left out. Cut-off read from the data, not from the text of the source: active = normalized growth mostly below about 0.91 (no sharp cut-off); inconclusive = no clear call, values can overlap the other calls; inactive = mostly above about 0.92. The list shows a part of the results.

Experiment: chemical genetic growth profiling, strain panel (AID 1159580);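 note: tested at 20 µM; growth read once vehicle control cultures reached saturation at 30 °C; 1 = growth at the plate median or of vehicle wells; lower values mean less growth of the strain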
Settings: growth OD

Measured: normalized growth

C=C[C@@](C)(O)CCC1C(=C)C[C@H](O)C2C(C)(C)CCCC12C (some centres not stated)
inactive: S. cerevisiae deletion strains, locus YJR075W, strain HOC1, hits give low values 1.01 | S. cerevisiae deletion strains, locus YKL009W, strain mrt4, hits give low values 1.01 | S. cerevisiae deletion strains, locus YKL068W, hits give low values 1.01 | S. cerevisiae deletion strains, locus YKL085W, strain MDH1 (second series), hits give low values 1.02 | S. cerevisiae deletion strains, locus YKL085W, strain MDH1, hits give low values 1.02 | S. cerevisiae deletion strains, locus YKL160W, strain elf1, hits give low values 0.981 | S. cerevisiae deletion strains, locus YKL190W, strain CNB1, hits give low values 1.01 | S. cerevisiae deletion strains, locus YKR001C, strain vps1, hits give low values 1.01 | S. cerevisiae deletion strains, locus YKR026C, strain gcn3, hits give low values 0.992 | S. cerevisiae deletion strains, locus YKR091W, strain srl3, hits give low values 0.991 | S. cerevisiae deletion strains, locus YLL001W, strain dnm1, hits give low values 0.97 | S. cerevisiae deletion strains, locus YLL026W, hits give low values 0.998 | S. cerevisiae deletion strains, locus YLL041C, strain sdh2, hits give low values 0.984 | S. cerevisiae deletion strains, locus YLR027C, strain aat2, hits give low values 0.995 | S. cerevisiae deletion strains, locus YLR039C, strain RIC1, hits give low values 0.949 | S. cerevisiae deletion strains, locus YLR058C, strain SHM2, hits give low values 1.01 | S. cerevisiae deletion strains, locus YLR102C, strain apc9, hits give low values 1.03 | S. cerevisiae deletion strains, locus YLR113W, strain HOG1, hits give low values 0.867 | S. cerevisiae deletion strains, locus YLR221C, strain rsa3, hits give low values 0.968 | S. cerevisiae deletion strains, locus YLR258W, strain gsy2, hits give low values 0.983 | S. cerevisiae deletion strains, locus YLR262C, strain YPT6 (second series), hits give low values 0.876 | S. cerevisiae deletion strains, locus YLR262C, strain YPT6, hits give low values 0.943 | S. cerevisiae deletion strains, locus YLR268W, strain sec22, hits give low values 1.01 | S. cerevisiae deletion strains, locus YLR320W, strain mms22, hits give low values 0.946 | S. cerevisiae deletion strains, locus YLR330W, strain CHS5, hits give low values 1.01 | S. cerevisiae deletion strains, locus YLR342W, strain FKS1 (second series), hits give low values 0.985 | S. cerevisiae deletion strains, locus YLR342W, strain FKS1, hits give low values 0.976 | S. cerevisiae deletion strains, locus YLR357W, strain rsc2, hits give low values 1.01 | S. cerevisiae deletion strains, locus YLR370C, strain arc18, hits give low values 0.976 | S. cerevisiae deletion strains, locus YLR371W, strain rom2, hits give low values 1.04 | S. cerevisiae deletion strains, locus YLR384C, strain iki3, hits give low values 0.98 | S. cerevisiae deletion strains, locus YLR418C, strain cdc73, hits give low values 0.994 | S. cerevisiae deletion strains, locus YML016C, strain PPZ1, hits give low values 1 | S. cerevisiae deletion strains, locus YML032C, strain rad52, hits give low values 1.05 | S. cerevisiae deletion strains, locus YML120C, strain ndi1, hits give low values 0.99 | S. cerevisiae deletion strains, locus YML124C, strain tub3, hits give low values 1.02 | S. cerevisiae deletion strains, locus YMR058W, strain fet3, hits give low values 0.995 | S. cerevisiae deletion strains, locus YMR078C, strain ctf18, hits give low values 1.03 | S. cerevisiae deletion strains, locus YMR125W, strain sto1, hits give low values 1.01 | S. cerevisiae deletion strains, locus YMR129W, hits give low values 0.985 | S. cerevisiae deletion strains, locus YMR205C, strain PFK2, hits give low values 0.934 | S. cerevisiae deletion strains, locus YMR223W, strain ubp8, hits give low values 1.02 | S. cerevisiae deletion strains, locus YMR231W, strain pep5, hits give low values 0.999 | S. cerevisiae deletion strains, locus YMR263W, strain SAP30, hits give low values 1.01 | S. cerevisiae deletion strains, locus YMR307W, strain GAS1, hits give low values 1.01 | S. cerevisiae deletion strains, locus YNL067W, strain RPL9B, hits give low values 0.996 | S. cerevisiae deletion strains, locus YNL071W, strain lat1, hits give low values 0.928 | S. cerevisiae deletion strains, locus YNL128W, strain TEP1, hits give low values 1.01 | S. cerevisiae deletion strains, locus YNL153C, strain GIM3, hits give low values 1.01 | S. cerevisiae deletion strains, locus YNL183C, strain NPR1, hits give low values 0.923 | S. cerevisiae deletion strains, locus YNL209W, strain ssb2, hits give low values 0.998 | S. cerevisiae deletion strains, locus YNL233W, strain BNI4, hits give low values 1.02 | S. cerevisiae deletion strains, locus YNL248C, strain rpa49, hits give low values 0.984 | S. cerevisiae deletion strains, locus YNL250W, strain rad50, hits give low values 1.03 | S. cerevisiae deletion strains, locus YNL271C, strain bni1, hits give low values 1.03 | S. cerevisiae deletion strains, locus YNL298W, strain CLA4, hits give low values 1.02 | S. cerevisiae deletion strains, locus YNL307C, strain MCK1, hits give low values 1 | S. cerevisiae deletion strains, locus YNL322C, strain KRE1 (second series), hits give low values 0.986 | S. cerevisiae deletion strains, locus YNL322C, strain KRE1, hits give low values 1.01 | S. cerevisiae deletion strains, locus YNR049C, strain mso1, hits give low values 0.994 | S. cerevisiae deletion strains, locus YNR052C, strain pop2, hits give low values 1.02 | S. cerevisiae deletion strains, locus YOL006C, strain TOP1, hits give low values 0.935 | S. cerevisiae deletion strains, locus YOL012C, strain htz1 1.27 | S. cerevisiae deletion strains, locus YOL147C, strain pex11, hits give low values 1.02 | S. cerevisiae deletion strains, locus YOR001W, strain rrp6, hits give low values 0.984 | S. cerevisiae deletion strains, locus YOR061W, strain CKA2, hits give low values 1.01 | S. cerevisiae deletion strains, locus YOR069W, strain VPS5, hits give low values 1.01 | S. cerevisiae deletion strains, locus YOR070C, strain gyp1, hits give low values 0.986 | S. cerevisiae deletion strains, locus YOR080W, strain dia2, hits give low values 0.998 | S. cerevisiae deletion strains, locus YOR083W, strain WHI5, hits give low values 0.964 | S. cerevisiae deletion strains, locus YOR106W, strain vam3, hits give low values 0.978 | S. cerevisiae deletion strains, locus YOR136W, strain idh2, hits give low values 1.03 | S. cerevisiae deletion strains, locus YOR144C, strain elg1, hits give low values 1.02 | S. cerevisiae deletion strains, locus YOR184W, strain ser1, hits give low values 1.01 | S. cerevisiae deletion strains, locus YOR231W, strain MKK1, hits give low values 0.923 | S. cerevisiae deletion strains, locus YOR265W, strain rbl2, hits give low values 0.992 | S. cerevisiae deletion strains, locus YOR270C, strain vph1, hits give low values 0.886 | S. cerevisiae deletion strains, locus YOR290C, strain snf2, hits give low values 0.934 | S. cerevisiae deletion strains, locus YOR316C, strain cot1, hits give low values 1.03 | S. cerevisiae deletion strains, locus YPL051W, strain arl3, hits give low values 0.975 | S. cerevisiae deletion strains, locus YPL055C, strain LGE1, hits give low values 1.01 | S. cerevisiae deletion strains, locus YPL078C, strain atp4, hits give low values 0.978 | S. cerevisiae deletion strains, locus YPL106C, strain sse1, hits give low values 1.03 | S. cerevisiae deletion strains, locus YPL240C, strain hsp82, hits give low values 0.984 | S. cerevisiae deletion strains, locus YPL241C, strain CIN2, hits give low values 1.01 | S. cerevisiae deletion strains, locus YPL256C, strain CLN2, hits give low values 0.953 | S. cerevisiae deletion strains, locus YPR119W, strain clb2, hits give low values 1.03 | S. cerevisiae deletion strains, locus YPR141C, strain kar3, hits give low values 1.03 | S. cerevisiae deletion strains, locus YPR163C, strain tif3, hits give low values 1.02 | S. cerevisiae deletion strains, locus YPR167C, strain met16, hits give low values 1.02 | S. cerevisiae deletion strains, strain wtn01, hits give low values 1.02 | S. cerevisiae strains, strain wild type, hits give low values 1.01
